Assay [1] relates to Plasmodium falciparum. Put plainly: GSK_TCMDC: Inhibition of Plasmodium falciparum 3D7 in whole red blood cells, using parasite LDH activity as an index of growth. Test compounds present at 2uM. The class given is functional.
Assay [2] relates to Plasmodium falciparum. As to the kind of experiment: GSK_TCMDC: Inhibition of Plasmodium falciparum Dd2 in whole red blood cells, using parasite LDH activity as an index of growth. Test compounds present at 2uM. In kind it is functional.

Values joined by “and” are separate entries in the source; they are usually repeats but may differ in a detail not shown here. Equal entries are not always repeated.

A word on the Inhibition: it is the share of the control response that was lost under treatment.

With `COc1cc(Cc2cnc(N)nc2N)cc(OCCCCCCC(=O)O)c1OC`, the Inhibition in the assay on Plasmodium falciparum [1] is given as 90%; in the assay on Plasmodium falciparum [2], 2%.

For the compound `Nc1nc(N)c2c(Oc3cccc(Cl)c3)cccc2n1`, the values for the Inhibition in the assay with Plasmodium falciparum [1] and with Plasmodium falciparum [2] were 97% and 7%, respectively.

As for `Nc1nc(N)c2cc(Cc3ccc([N+](=O)[O-])cc3)cnc2n1.O=S(=O)(O)O`, the Inhibition in the assay on Plasmodium falciparum [1] came out at 91%; in the assay with Plasmodium falciparum [2], 0%.

Turning to `C=CCOc1ccc(Cc2cnc(N)nc2N)cc1CCC`, the Inhibition was found to be 93% in the assay with Plasmodium falciparum [1] and 0% in the assay on Plasmodium falciparum [2].

Take `Cc1c(C(C)(C)C)ccc2nc(N)nc(N)c12`: the Inhibition with Plasmodium falciparum [1] was found to be 89%; in the assay with Plasmodium falciparum [2] it was 0%.

Consider `Cc1ccccc1OCCCc1c(C)nc(N)nc1N`, for which the Inhibition in the assay on Plasmodium falciparum [1] came to 97%; in the assay on Plasmodium falciparum [2], 1%.

Consider `Cc1[nH]c(C)c(-c2ccc(Oc3ccc(C(F)(F)F)cc3)cc2)c(=O)c1Br`, for which the Inhibition in the assay with Plasmodium falciparum [1] and in the assay on Plasmodium falciparum [2] was 97% in each case.

On to `Cc1nc(C)c(-c2ccc(Oc3ccc(Cl)c(Cl)c3)cc2)c(O)c1Cl`, for which the Inhibition stood at 100% in the assay on Plasmodium falciparum [1] and 97% in the assay with Plasmodium falciparum [2].

Consider `CCCN(c1ccc(O)c(CN2CCCCC2)c1)c1ccc([N+](=O)[O-])cn1.O=C(O)C(=O)O`, for which the Inhibition with Plasmodium falciparum [1] came to 99%; in the assay with Plasmodium falciparum [2], 96%.

Regarding `CC(C)Cn1cc2c(ccc3nc(N)nc(N)c32)n1`, the Inhibition was 97% in the assay with Plasmodium falciparum [1] and 2% with Plasmodium falciparum [2].

On to `Cc1nc(C)c(-c2ccc(Sc3ccc(Cl)cc3)cc2)c(O)c1Br`, for which the values for the Inhibition in the assay with Plasmodium falciparum [1] and in the assay with Plasmodium falciparum [2] were 98% and 97%, respectively.

Regarding `Cl.Nc1nc(N)c2c3c(ccc2n1)NCCC3`, the Inhibition in the assay with Plasmodium falciparum [1] was found to be 97%; in the assay with Plasmodium falciparum [2], 0%.

In the case of `CC(C)Oc1ccc2ccccc2c1CNCCCCCCNCc1c(OC(C)C)ccc2ccccc12.CS(=O)(=O)O`, the Inhibition with Plasmodium falciparum [1] was found to be 99%; in the assay on Plasmodium falciparum [2], 90%.

For `CCC(C)c1cnc2nc(N)nc(N)c2c1C` (stereo unspecified), the Inhibition with Plasmodium falciparum [1] is given as 97%; in the assay on Plasmodium falciparum [2], 1%.

As to `O=C(NCCCCN1CCN(c2nsc3ccccc23)CC1)c1ccccc1C(=O)NCCCCN1CCN(c2nsc3ccccc23)CC1`, the Inhibition with Plasmodium falciparum [1] is reported as 100%; in the assay on Plasmodium falciparum [2], 22%.

In the case of `Nc1nc(N)c2c(ccc3c2cnn3Cc2cccnc2)n1`, the Inhibition with Plasmodium falciparum [1] is 95%; in the assay with Plasmodium falciparum [2], 96%.

Regarding `CCOc1cc(OCC)c2ccccc2c1CNCCCCCCNCc1c(OCC)cc(OCC)c2ccccc12.CS(=O)(=O)O`, the Inhibition was 100% in the assay on Plasmodium falciparum [1] and 89% in the assay with Plasmodium falciparum [2].

Regarding `COc1ccc2nc3cc(Cl)ccc3c(Nc3ccc(Oc4ccc(Nc5c6ccc(Cl)cc6nc6ccc(OC)cc56)cc4)cc3)c2c1.Cl`, the values for the Inhibition in the assay on Plasmodium falciparum [1] and in the assay with Plasmodium falciparum [2] were 86% and 93%, respectively.

For `Cc1nc(C)c(-c2ccc(Oc3ccc(OC(F)(F)F)cc3)cc2)c(OC(=O)c2ccc(CN(C)C)cc2)c1Cl`, the Inhibition with Plasmodium falciparum [1] and in the assay with Plasmodium falciparum [2] was 98% in each case.

Consider `Cl.c1ccc2c(c1)cc(CNCCCN1CCN(CCCNCc3cc4ccccc4c4ccccc34)CC1)c1ccccc12`, for which the Inhibition was determined as 100% with Plasmodium falciparum [1] and 98% in the assay on Plasmodium falciparum [2].

In the case of `Cc1[nH]c(C)c(-c2ccc(Oc3ccc(F)cc3)cc2)c(=O)c1Br`, the figures for the Inhibition with Plasmodium falciparum [1] and in the assay with Plasmodium falciparum [2] were 100% and 98%, respectively.

Turning to `Cc1nc(C)c(-c2ccc(-c3ccc(F)cc3)cc2)c(O)c1Cl`, the Inhibition with Plasmodium falciparum [1] and in the assay with Plasmodium falciparum [2] was 96% each time.

Consider `CN(C)S(=O)(=O)n1ncc2c3c(N)nc(N)nc3ccc21.Cl`, for which the figures for the Inhibition in the assay on Plasmodium falciparum [1] and in the assay on Plasmodium falciparum [2] were 96% and 0%, respectively.

On to `Nc1nc(N)c2c3c(ccc2n1)CCC3`, for which the Inhibition was determined as 92% with Plasmodium falciparum [1] and 2% with Plasmodium falciparum [2].

`COc1cc(Cc2cnc(N)nc2N)cc(OCCCCNS(=O)(=O)C(F)(F)F)c1OC`: the figures for the Inhibition in the assay on Plasmodium falciparum [1] and in the assay on Plasmodium falciparum [2] were 84% and 0%, respectively.

Consider `CCOC(=O)c1c(-c2ccccc2)c(C(=O)OCC)n2ccccc12`, for which the Inhibition stood at 93% in the assay with Plasmodium falciparum [1] and 70% in the assay with Plasmodium falciparum [2].

Consider `Cc1nc(C)c(-c2cccc(Oc3ccc(Cl)cc3)c2)c(O)c1Br`, for which the figures for the Inhibition in the assay on Plasmodium falciparum [1] and in the assay on Plasmodium falciparum [2] were 96% and 97%, respectively.

Turning to `COc1cc2c(cc1OC)C(C)(C)CN1Cc3c(c(CO)c(OC)c(OC)c3OC)CC21.Cl` (stereo unspecified), the Inhibition was determined as 95% in the assay with Plasmodium falciparum [1] and 9% with Plasmodium falciparum [2].

Turning to `Br.CC(C)(C)OC(=O)N[C@@H](CS(=O)(=O)CCNC(=N)COCc1ccccc1)C(=O)OC(C)(C)C`, the Inhibition in the assay with Plasmodium falciparum [1] stood at 88%; in the assay on Plasmodium falciparum [2], 76%.

Turning to `CN(Cc1cnc2nc(N)nc(N)c2n1)c1ccc(C(=O)N[C@@H](CCC(=O)O)C(=O)O)cc1` [METHOTREXATE], the Inhibition in the assay on Plasmodium falciparum [1] was 91% and 92%; in the assay on Plasmodium falciparum [2], 44% and 66%.

Take `Cc1[nH]c(C)c(-c2ccc(Oc3ccc(Cl)cc3)cc2)c(=O)c1Cl`: the Inhibition in the assay with Plasmodium falciparum [1] stood at 91%; with Plasmodium falciparum [2], 16%.

Regarding `Nc1nc(N)c2c(ccc3c2ccn3Cc2cccc(F)c2)n1`, the Inhibition with Plasmodium falciparum [1] was found to be 100%; with Plasmodium falciparum [2], 99%.

With `CC(C)Cn1ccc2c3c(N)nc(N)nc3ccc21`, the Inhibition in the assay on Plasmodium falciparum [1] and with Plasmodium falciparum [2] was 96% each time.

For `CCN(CC)CCCC(C)Nc1c2ccc(Cl)cc2nc2ccc(OC)cc12.Cl.O` (stereo unspecified), the Inhibition in the assay on Plasmodium falciparum [1] and in the assay on Plasmodium falciparum [2] was 100% each time.

For `CCCCC#Cc1cnc2nc(N)[nH]c(=O)c2n1`, the Inhibition in the assay on Plasmodium falciparum [1] turned out to be 89%; in the assay with Plasmodium falciparum [2] it was 2%.

For `COc1ccc2c(c1CNCCCCCCNCc1c(OC)ccc3c1CCCC3)CCCC2`, the results for the Inhibition in the assay on Plasmodium falciparum [1] and in the assay with Plasmodium falciparum [2] were 94% and 7%, respectively.

`Nc1nnc(-c2ccc(Cl)c(Br)c2)c(N)n1`: the Inhibition in the assay on Plasmodium falciparum [1] was determined as 86%; with Plasmodium falciparum [2], 0%.

Consider `CCOC(=O)N1CCN(CCCCCNc2cc(C)nc(NC(=N)Nc3ccc(Cl)cc3)n2)CC1.Cl`, for which the figures for the Inhibition in the assay on Plasmodium falciparum [1] and in the assay on Plasmodium falciparum [2] were 100% and 0%, respectively.

Values taken from ChEMBL document CHEMBL1157539, “Thousands of chemical starting points for antimalarial lead identification” (Nature, 2010).
